697 NFkB inh: inhibitors of PMA/ionomycin-induced NF-kB reporter, 697 cells, primary screen, B-cell NF-kB inhibitor project, cell-based, luminescence, uHTS; inhibition, % at 4 µM; AID 435022, 2010; 697 B-cell NF-kB luciferase reporter, 16 h; 330,000 compounds, 0.33% hits; in the data active means inhibition above about 35%
CFTR F508del cor: F508del CFTR correction, initial screen, CFBE line, single point | CFBE cells, YFP halide quenching; stimulated with forskolin plus potentiator P3; % fluorescence drop versus neutral controls | activity (quench increase), % at 7.58 µM | 350,000 compounds, 0.36% hits | AID 720511, 2013;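 active means mean added fluorescence quench of at least 8% versus neutral control, with both replicates also reaching 8%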;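 further: cells transiently co-express mutant CFTR-F508del with the halide-sensitive YFP; corrector assay measuring rescue of mutant channel to the surface after 24 h compound exposure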
Jurkat NFkB inh: inhibitors of induced NF-kB luciferase reporter, primary screen, TCR NF-kB activation inhibitor project, cell-based, luminescence, uHTS; Jurkat, PMA/ionomycin-induced NF-kB luciferase reporter; inhibition, % at 4 µM; 330,000 compounds, 0.53% hits; in the data active means inhibition above about 50%
HIF activator: HIF pathway transcriptional activators, primary screen, cell-based, U2OS HRE-luciferase, luminescence. U2OS HRE-luciferase reporter; normalized: DMSO 0%, desferrioxamine 100%. activation, % at 7.5 µM (by protocol). 300,000 compounds, 0.32% hits. AID 1910, 2009;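 active means mean activation of at least 10% of the iron chelator positive control signal, with at least half of replicates also reaching 10%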
Jurkat NFkB conf: PMA/ionomycin-induced NF-kB reporter inhibitors, Jurkat retest, confirmation, T-cell NF-kB inhibitor project, cell-based, luminescence, single concentration. 2,700 compounds, 27% hits. shares compounds with Jurkat NFkB inh. AID 435020, 2010. inhibition, % at 4 µM. Jurkat NF-kB luciferase, 16 h;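 active means inhibition reaching about 45% at 4 µM in either replicate, limit read from the data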
697 NFkB conf: PMA/ionomycin-induced NF-kB reporter inhibitors, 697 retest, confirmation, B-cell NF-kB inhibitor project, cell-based, luminescence, single concentration; shares compounds with 697 NFkB inh; 697 B-cell NF-kB luciferase, 16 h; inhibition, % at 4 µM; 2,000 compounds, 35% hits; AID 449746, 2010; in the data active means inhibition mostly above about 28%, no sharp cut-off; inactive means mostly below about 22%
Each line names hits and unclear results; the compound was inactive in the other large screens (follow-up assays come after a bar, where shown); ! = a repeat was not active. The list is not random: actives were taken first. Their share in the collection is about 0.93%.

COC(=O)C[C@@H]1CC[C@@H]2[C@H](COC[C@@H](O)CN2C(=O)Nc2ccccc2OC)O1	none (no result: 697 NFkB inh, Jurkat NFkB inh, HIF activator)
Nc1ccc2nc(-c3ccccc3)sc2c1	none (no result: CFTR F508del cor) | 697 NFkB conf inactive
CCOc1cccc(/C=N/NC(=S)Nc2ccccc2[N+](=O)[O-])c1O	none
COc1cccc(NC(=O)CSc2nnc(-c3cc(C)n(-c4ccccc4)c3C)o2)c1	697 NFkB inh 71 (no result: CFTR F508del cor) | 697 NFkB conf inactive
Cc1ccc(N=Nc2cc(C)ccc2N)cc1	none | 697 NFkB conf inactive
O=C(C1CCCC1)N1CC(=O)N2[C@H](CO)[C@H](c3ccc(C#Cc4cccc(F)c4)cc3)[C@@H]2C1	none (no result: 697 NFkB inh, Jurkat NFkB inh, HIF activator)
CCOC(=O)c1sc(NC(=O)c2sccc2C)cc1C	none (no result: CFTR F508del cor) | Jurkat NFkB conf inactive | 697 NFkB conf inactive
Cc1ccc(C(=O)N2CCCC(c3ccc(Cl)cc3)=N2)cc1	697 NFkB inh 42 | 697 NFkB conf 39
COC(=O)[C@@H]1[C@@H](CO)[C@@H]2Cn3c(ccc(C4=CCCCC4)c3=O)[C@@H]2N1CC1CCCCC1	none (no result: 697 NFkB inh, Jurkat NFkB inh, HIF activator)
Cc1ccsc1C(=O)Nc1nc2ccccc2[nH]1	none | Jurkat NFkB conf inactive
O=C(c1cc2c(ccc3ccccc32)o1)N1CCCCC1	none | Jurkat NFkB conf inactive
O=C(CCS(=O)(=O)c1ccccc1)Nc1cccc(-c2nc3ccccc3s2)c1	none
O=C(Oc1ccc2ccccc2c1Br)N1CCCCCC1	none (no result: CFTR F508del cor) | Jurkat NFkB conf inactive | 697 NFkB conf inactive
CCN=c1scc(-c2ccccc2)n1/N=C/c1ccccn1	none (no result: CFTR F508del cor) | Jurkat NFkB conf inactive | 697 NFkB conf inactive
CC(C)(C)c1ccc(C(=O)N2CCCCCC2=O)cc1	697 NFkB inh 71, Jurkat NFkB inh 54 (no result: CFTR F508del cor) | Jurkat NFkB conf 67 | 697 NFkB conf 66
COCC(=O)N(C)C[C@@H]1Oc2cc(C#CCN(C)C)ccc2S(=O)(=O)N([C@H](C)CO)C[C@H]1C	none (no result: 697 NFkB inh, Jurkat NFkB inh, HIF activator)
CCOC(=O)c1c(C)[nH]c(C(=O)Nc2ccc(C)c(Cl)c2)c1C	none (no result: CFTR F508del cor) | Jurkat NFkB conf inactive
COc1ccc(-c2nc(C(=O)NCC3CCCO3)cc3c2[nH]c2ccccc23)cc1 (stereo not drawn)	none
Cn1cccc1C(=O)C(=O)Nc1cccc(Cl)c1Cl	none (no result: CFTR F508del cor) | Jurkat NFkB conf inactive
N#Cc1c(NC(=O)c2ccccc2)sc2c1CCCCC2	none (no result: CFTR F508del cor) | Jurkat NFkB conf inactive | 697 NFkB conf inactive
CC(=O)c1ccc(NC(=O)Nc2ccc3c(c2)N(C)C(=O)CS3)cc1	none (no result: CFTR F508del cor)
CCOc1cc(/C=N\Nc2nc(Nc3ccccc3)nc(N3CCOCC3)n2)ccc1OC(=O)c1ccco1	697 NFkB inh 59 (no result: CFTR F508del cor) | 697 NFkB conf 46
Cc1cc(N2CCN(c3nc4ccccc4s3)CC2)n2ncnc2n1	697 NFkB inh 54, Jurkat NFkB inh 62 (no result: CFTR F508del cor) | Jurkat NFkB conf 54 | 697 NFkB conf 42
C=CCN=c1scc(-c2ccccc2)n1/N=C/c1ccccn1	CFTR F508del cor 8.4! | Jurkat NFkB conf inactive | 697 NFkB conf inactive
COc1cc(CSc2nnnn2-c2ccc(C)cc2)cc(OC)c1OC	697 NFkB inh 44, Jurkat NFkB inh 59 (no result: CFTR F508del cor) | Jurkat NFkB conf 60 | 697 NFkB conf 47
CCc1ccc2oc(-c3ccc(NC(C)=O)cc3)nc2c1	none | Jurkat NFkB conf inactive | 697 NFkB conf inactive
CC=Cc1ccc2n(c1=O)C[C@H]1[C@H](CO)[C@@H](C(=O)N3CCc4ccccc4C3)[C@@H]2N1Cc1ccncc1 (mixture of isomers)	none (no result: 697 NFkB inh, Jurkat NFkB inh, HIF activator)
CCCCOc1ccccc1NC(=O)Cn1c(-c2nonc2N)nc2ccccc21	697 NFkB inh 35, Jurkat NFkB inh 59 (no result: CFTR F508del cor) | Jurkat NFkB conf inactive | 697 NFkB conf inactive
O=C(NC(Cc1c[nH]c2ccccc12)C(=O)Nc1ccc(F)c([N+](=O)[O-])c1)c1cccs1 (stereo not drawn)	none (no result: CFTR F508del cor) | 697 NFkB conf inactive
NS(=O)(=O)c1ccc(N=Nc2ccc(O)c3ncccc23)cc1	none | 697 NFkB conf inactive
O=C(c1ccccc1F)N1CCN(c2ccc([N+](=O)[O-])c(NCc3cccnc3)c2)CC1	none
Cc1ccnc(NC(=O)c2sc3cc(Cl)ccc3c2Cl)c1	none (no result: CFTR F508del cor) | Jurkat NFkB conf inactive
C[C@@H]1C=CC(=O)O[C@@H]1c1ccc(C(F)(F)F)cc1	697 NFkB inh 60, Jurkat NFkB inh 97 (no result: CFTR F508del cor) | Jurkat NFkB conf 97 | 697 NFkB conf inactive
CC(C)(C)c1ccc(/C=N/Nc2ccc(C(=O)O)cc2)cc1	Jurkat NFkB inh 59 (no result: CFTR F508del cor) | Jurkat NFkB conf inactive | 697 NFkB conf inactive
Cc1cc(Cl)c(S(=O)(=O)N2CCCCCC2)cc1OCC(=O)NC1CCCCC1	697 NFkB inh 75, Jurkat NFkB inh 65 (no result: CFTR F508del cor) | Jurkat NFkB conf 71 | 697 NFkB conf 69
Cc1nn(-c2nc3ccccc3s2)c(C)c1Oc1ccccc1O	none (no result: CFTR F508del cor) | Jurkat NFkB conf inactive | 697 NFkB conf inactive
CNC[C@@H]1OCCCC[C@H](C)Oc2ccc(NC(=O)Nc3ccccc3)cc2C(=O)N([C@H](C)CO)C[C@@H]1C	none (no result: 697 NFkB inh, Jurkat NFkB inh, HIF activator)
CCCCNC(=O)c1c(N)n(/N=C/c2ccccn2)c2nc3ccccc3nc12	697 NFkB inh 46.7 (no result: CFTR F508del cor) | 697 NFkB conf 43.8
COc1ccc(C)cc1NS(=O)(=O)c1ccc(NC(=O)CN(c2cc([N+](=O)[O-])ccc2C)S(C)(=O)=O)cc1	697 NFkB inh 38.3 (no result: CFTR F508del cor) | 697 NFkB conf inactive
CC(=O)NC12CC3CC(C1)CC(C(=O)OCC(=O)c1cc(C)n(C)c1C)(C3)C2	none (no result: HIF activator) | Jurkat NFkB conf inactive
Cc1ccnc(NC(=O)Nc2ccc3c(c2)N(C)C(=O)CS3)c1	none (no result: CFTR F508del cor) | 697 NFkB conf inactive
O=C(Cc1ccccc1)OC(COCc1ccccc1)C(=O)NCc1ccccc1 (stereo not drawn)	none (no result: 697 NFkB inh, Jurkat NFkB inh, HIF activator)
CN1C(=O)c2cc(NC(=O)Cc3ccccc3)ccc2OC[C@@H]2O[C@@H](CC(=O)NCC3CC3)CC[C@H]21	none (no result: 697 NFkB inh, Jurkat NFkB inh, HIF activator)
Cc1ccc(-c2cc(-c3ccc(C)cc3O)[nH]n2)cc1	none | Jurkat NFkB conf inactive | 697 NFkB conf inactive
COc1cccc2c1C(=O)c1c(O)c3c(c(O)c1C2=O)C[C@@](O)(C(=O)CO)C[C@@H]3O[C@H]1C[C@H](N)[C@H](O)[C@H](C)O1	697 NFkB inh 94, CFTR F508del cor 31, Jurkat NFkB inh 90 | Jurkat NFkB conf 89 | 697 NFkB conf 77
CCC(=O)N1CC(=O)N2[C@H](CO)[C@H](c3ccc(C#Cc4cccc(F)c4)cc3)[C@@H]2C1	none (no result: 697 NFkB inh, Jurkat NFkB inh, HIF activator)
O=C(CCS(=O)(=O)c1ccccc1)Nc1ccc(-c2nc3ccccc3s2)cc1	none | Jurkat NFkB conf inactive | 697 NFkB conf inactive
CC1CCCN(c2ccc([N+](=O)[O-])cc2C(=O)c2ccccc2)C1 (stereo not drawn)	697 NFkB inh 35, Jurkat NFkB inh 51 (no result: CFTR F508del cor) | Jurkat NFkB conf inactive | 697 NFkB conf 30
Cc1cc(/C=C2\Sc3ccccc3N2C)cc(C)[n+]1CC1CCCO1 (stereo not drawn)	697 NFkB inh 36, Jurkat NFkB inh 97 (no result: HIF activator) | Jurkat NFkB conf inactive | 697 NFkB conf inactive
Cc1ccnc(NC(=O)c2cc3cc(F)ccc3s2)c1	none | Jurkat NFkB conf inactive
CC(=O)Nc1cccc(NC(=O)c2cc(-c3cccnc3)nc3ccc(Br)cc23)c1	697 NFkB inh 40.7 | 697 NFkB conf inactive
O=C(Nc1ccccc1)C(=O)c1c[nH]c2ccccc12	none | Jurkat NFkB conf inactive | 697 NFkB conf inactive
N#CCCCC#Cc1ccc2c(c1)COc1c3ccccc3nn1-2	none | Jurkat NFkB conf inactive | 697 NFkB conf inactive

Source: PubChem BioAssay
